Experimental data from PubChem BioAssay (NCI).
This is part of a sample that, as a whole, favours compounds with a hit. Of some 83,000 tested, about 20% had one in any assay.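 A percent growth of 40 corresponds to 60% growth inhibition; 0 means no net growth; -100 means all cells died. Active threshold: below 10.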 Values without a mark were called inactive. Active and inactive are the calls of the source.

Tested on: SF-539 CNS
Assay: NCI-60 one-dose screen, 48 h (100 = growth as untreated, 0 = no growth, -100 = all killed)
Settings: 10 µM

Q: Which growth does the source give for COc1cc2cc(C(=O)N3C[C@@H](CCl)c4c3cc(OC(=O)N3CCN(C)[C@@H]5CSSC[C@@H]53)c3ccccc43)[nH]c2c(OC)c1OC here?
A: Its growth is -72.4% (active).

Q: With COc1cc2cc(C(=O)N3C[C@@H](CCl)c4c3cc(OC(=O)N3CCN(C(=O)CCC(=O)N5CCN(C)CC5)[C@@H]5CSSC[C@@H]53)c3ccccc43)[nH]c2c(OC)c1OC as the compound, how does the growth read?
A: Its growth is -91.8% (active).

Q: With COC(=O)c1ccc(-n2cc(CCCN(CCNc3ccnc4cc(Cl)ccc34)C(=O)CCC(=O)O[C@@H]3O[C@@H]4OC5(C)CC[C@H]6[C@H](C)CC[C@@H]([C@H]3C)[C@@]46OO5)nn2)cc1 as the compound, how does the growth read?
A: Its growth is 39%.

Q: O=C([Se]C1C=CCCC1)c1ccc(C(=O)[Se]C2C=CCCC2)s1 (stereo not drawn) was tested. Which growth did it give?
A: Its growth is -100% (active).

Q: O=C(/C=C/c1cccc(Br)c1)c1nc2ccccc2n1Cc1ccc(F)cc1 was tested. Which growth did it give?
A: Its growth is 8.26% (active).

Q: Which growth does the source give for CC[C@]12C=CCN3CC[C@@]4(c5ccc(OC)cc5N(C)[C@H]4[C@@](O)(C(=O)OC)[C@@H]1OC(=O)CCC[P+](c1ccc(C)cc1)(c1ccc(C)cc1)c1ccc(C)cc1)[C@@H]32 here?
A: The growth was -96.6% (active).

Q: Which growth does the source give for O=C(NC([Se])=NC1CCCCC1)c1ccccc1 here?
A: Its growth is 14.3%.

Q: How did the growth turn out when O=C(/C=C/c1ccc(F)cc1)c1nc2ccccc2n1Cc1ccc(F)cc1 was run?
A: The growth was -63.5% (active).

Q: With O=C(/C=C/c1ccccc1)c1nc2ccccc2n1Cc1ccc(Br)cc1 as the compound, how does the growth read?
A: The growth was -93.4% (active).

Q: Which growth does the source give for C=CC[Se]C(=O)c1cncc(C(=O)[Se]CC=C)c1 here?
A: The growth was -99.9% (active).

Q: With COc1ccc(OC)c(/C=C/C(=O)c2nc3ccccc3n2Cc2ccc(F)cc2)c1 as the compound, how does the growth read?
A: Its growth is -80.4% (active).

Q: Which growth does the source give for O=C(/C=C/c1ccc(F)cc1)c1nc2ccccc2n1Cc1ccc(Br)cc1 here?
A: Its growth is -92.5% (active).

Q: Which growth does the source give for CC[C@]12C=CCN3CC[C@@]4(c5ccc(OC)cc5N(C)[C@H]4[C@@](O)(C(=O)OC)[C@@H]1OC(=O)CCCC[P+](c1ccc(C)cc1)(c1ccc(C)cc1)c1ccc(C)cc1)[C@@H]32 here?
A: Its growth is -98.7% (active).

Q: Which growth does the source give for CC(C)N=C([Se])NC(=O)c1cccs1 here?
A: Its growth is -63.3% (active).

Q: For CC1=C(CCC=NNC(N)=O)C2=C(C)C3(CC3)[C@@](C)(O)C(=O)C2=C1, which growth is on record?
A: Its growth is -99.1% (active).

Q: Cc1ccc2[nH]c(=S)n(-c3ccc(F)cc3)c(=O)c2c1 was tested. Which growth did it give?
A: The growth was 94.8%.

Q: With C#CC[Se]C(=O)c1ccc2n[se]nc2c1 as the compound, how does the growth read?
A: Its growth is 40.3%.

Q: Which growth does the source give for CC1=C(COCCOC(=O)c2ccc(S(=O)(=O)F)cc2)C2=C(C)C3(CC3)[C@@](C)(O)C(=O)C2=C1 here?
A: Its growth is -76.2% (active).

Q: How did the growth turn out when CC12CCC3(CCC(=O)NCCCNc4ccnc5cc(Cl)ccc45)[C@@](C)(OO[C@]3(C)O1)O2 was run?
A: The growth was -65.6% (active).

Q: For O=C(/C=C/c1ccc(Br)cc1)c1nc2ccccc2n1Cc1ccc(Br)cc1, which growth is on record?
A: The growth was -60.2% (active).

Q: How did the growth turn out when COC(=O)CCn1c(-c2ccc(-n3cc(-c4ccc(O[C@H]5O[C@@H]6OC7(C)CC[C@H]8[C@H](C)CC[C@@H]([C@H]5C)[C@@]68OO7)cc4)nn3)cc2)nc2ccccc21 was run?
A: Its growth is 20.9%.

Q: How did the growth turn out when CC1=C(C=O)C2=C(C)C3(CC3)[C@@](C)(O)C(=O)C2=C1 was run?
A: The growth was -47.8% (active).

Q: Which growth does the source give for N#C[Se]CC(=O)Nc1cccc(C(F)(F)F)c1 here?
A: Its growth is -91% (active).

Q: Which growth does the source give for CCC[Se]C(=O)c1ccc(C(=O)[Se]CCC)s1 here?
A: Its growth is -84.7% (active).

Q: C[C@H]1[C@@H](CC(=O)N[C@@H](Cc2coc3ccccc23)B(O)O)O[C@@H]2OC3(C)CC[C@H]4[C@H](C)CC[C@@H]1[C@@]24OO3 was tested. Which growth did it give?
A: Its growth is -96.4% (active).

Q: Which growth does the source give for O=C(/C=C/c1ccco1)c1nc2ccccc2n1Cc1ccc(F)cc1 here?
A: The growth was 64.6%.

Q: COC(=O)C[C@](O)(CCC(C)C)C(=O)O[C@H]1C(OC)=C[C@@]23CCCN2CCc2cc4c(cc2[C@@H]13)OCO4 was tested. Which growth did it give?
A: The growth was -51.4% (active).

Q: How did the growth turn out when C[C@H]1[C@H](OC(=O)CCC(=O)N(CCCc2cn(-c3ccc(C#N)cc3)nn2)CCNc2ccnc3cc(Cl)ccc23)O[C@@H]2OC3(C)CC[C@H]4[C@H](C)CC[C@@H]1[C@@]24OO3 was run?
A: The growth was 44.5%.
